Only some compounds are listed: those with a hit (about 2.1% of all), similar ones and a draw of the others.
GalR3 antagonist – human GalR3 antagonism; O60755; 0.44% of 360,000 active; inhibition, % at 3 µM; HEK293 GalR3-CNG cAMP membrane potential fluorescence; galR3 body fused to GalR1 C-terminus;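 active means inhibition above the screen-wide average plus 3 SD, cut at about 13% in these data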;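 further: forskolin and galanin both at EC90 stimulate the cells; cAMP rise reported by CNG channel membrane potential dye signal; 0% = forskolin plus galanin with DMSO and 100% = forskolin alone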
COUP-TFII inh – inhibitors of human COUP-TFII (NR2F2) | P24468 | HEK293T NGFI-A luciferase reporter, luminescence | inhibition, % at 8.6 µM | 0.7% of 370,000 active | AID 686940;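 active means inhibition above a per-plate cutoff, mean inhibition of test wells between control levels plus 3 SD, cut at about 38% in these data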;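 further: cells cotransfected with COUP-TFII expression vector driving the NGFI-A reporter; 0% = median of COUP-TF2 test wells and 100% = reporter-only cells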
Target sequence (P24468 whole entry, looked up): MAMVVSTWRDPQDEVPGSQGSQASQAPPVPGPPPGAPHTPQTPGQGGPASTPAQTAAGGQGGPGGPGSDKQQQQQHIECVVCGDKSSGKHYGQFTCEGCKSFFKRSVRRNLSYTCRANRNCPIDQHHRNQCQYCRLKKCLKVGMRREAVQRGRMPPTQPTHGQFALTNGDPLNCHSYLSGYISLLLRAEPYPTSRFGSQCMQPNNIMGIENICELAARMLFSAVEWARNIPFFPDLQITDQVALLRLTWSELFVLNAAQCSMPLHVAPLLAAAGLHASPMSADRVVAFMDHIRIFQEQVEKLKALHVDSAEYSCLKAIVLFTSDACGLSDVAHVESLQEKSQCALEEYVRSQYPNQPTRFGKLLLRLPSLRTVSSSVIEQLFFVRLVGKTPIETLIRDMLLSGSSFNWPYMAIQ
HIV Env fusion – inhibitors of HIV Env-mediated cell fusion. HeLa-JRFL Env/CEM21 cell fusion, luciferase. inhibition, % at 12.3 µM. 1.1% of 360,000 active. AID 651610;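 active means mean replicate inhibition score of at least 50 and every replicate individually at or above 50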;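 further: 0% = plate neutral controls and 100% = maraviroc near 300 nM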
Gli-Sufu antag – antagonists of Gli-Sufu signaling. Sufu-KO-LIGHT fibroblasts, Gli luciferase reporter luminescence. inhibition, % at 5 µM. 0.74% of 340,000 active. AID 588413;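 active means inhibition above about 55%, limit read from the data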;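 further: 0% = DMSO-treated cells and 100% = wells with medium but no cells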
aDG glyco act – increases alpha dystroglycan glycosylation. Pro5-aDG cells, alpha-DG glycosylation AlphaScreen (IIH6); 0% Pro5, 100% B10-LARGE cell signal. activation, % at 10 µM. 0.22% of 360,000 active;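 active means activation of at least 8% versus controls, or a plate z-score of at least 8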;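 further: Pro5 are CHO cells carrying HIG-tagged alpha-DG that lacks glycosylation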
Active calls of the source: *; . = not tested or not shown; [ ] = another dose, or the depositor's remark.

SMILES	GalR3 antagonist	COUP-TFII inh	HIV Env fusion	Gli-Sufu antag	aDG glyco act
C[C@@H]1CN([C@@H](C)CO)C(=O)c2cc(-c3cccnc3)cnc2O[C@H]1CN(C)C(=O)C1CCC1	.	.	9[16.7 µM]	.	.
C[C@H]1CN([C@@H](C)CO)C(=O)c2cccc(NS(=O)(=O)c3ccc(Cl)cc3)c2O[C@@H]1CN(C)Cc1ccc(C(F)(F)F)cc1	.	.	57*[16.7 µM]	.	.
CCOC(=O)c1c(CSc2ccccc2)n(C)c2cc(Br)c(O)c(CN(C)C)c12	-11	8	67*	9	0
COCC(=O)N(C)C[C@H]1Oc2cc(C#CC3CCCC3)ccc2S(=O)(=O)N([C@@H](C)CO)C[C@H]1C	.	.	-8[16.7 µM]	.	.
C[C@@H]1CN([C@H](C)CO)C(=O)c2cc(NC(=O)Nc3ccccc3)ccc2O[C@@H](C)CCCCO[C@@H]1CN(C)C	.	.	5[16.7 µM]	.	.
CCOC(=O)C1=CN(Cc2ccco2)S(=O)(=O)N(C)C1c1cccc(OC)c1 (stereo not given)	-5	10	6	3	0
COc1ccc(C2Nc3ccccc3C(=O)N2c2ccccc2)cc1Cn1cc([N+](=O)[O-])cn1 (stereo not given)	-4	-9	39	-8	0
CCN1C(=O)[C@H]2[C@@H](c3ccc(C)cc3)N3C(=O)N(c4cccc(Br)c4)C(=O)[C@@]3(CC(C)C)[C@H]2C1=O	-7	13	104*	-2	0
C[C@H](CO)N1C[C@H](C)[C@H](CN(C)C(=O)C2CCCCC2)Oc2cc(Br)ccc2S1(=O)=O	.	.	55*[16.7 µM]	.	.
C[C@H]1CCCCO[C@H](CN(C)C(=O)Nc2cccc3ccccc23)[C@@H](C)CN([C@@H](C)CO)C(=O)c2cc(NC(=O)NC3CCCCC3)ccc2O1	.	.	61*[16.7 µM]	.	.
C=CCN([C@H](C(=O)OC)C(C)C)S(=O)(=O)CCNCc1ccccc1	-7	3	62*	-1	0
COc1cc([C@@H]2c3cc4c(cc3[C@@H](O[C@@H]3O[C@@H]5CO[C@@H](C)O[C@H]5[C@H](O)[C@H]3O)[C@H]3COC(=O)[C@H]23)OCO4)cc(OC)c1O	-4	-53	45	82*	0
Nc1ccc2c(c1)C(=O)c1ccccc1-2	-7	-9	-12	-1	0
N#CC(c1cccc(Cl)c1)c1ccc2c(C(F)(F)F)cc(C(F)(F)F)nc2n1 (stereo not given)	-2	-3	.	88*	-1
CN(C)c1ccc(-c2noc(C3CCN(S(=O)(=O)c4cccc(Cl)c4)CC3)n2)cc1	-6	-16	56*	0	0
C[C@H](CO)N1C[C@H](C)[C@@H](CN(C)C(=O)Nc2ccc(F)cc2)Oc2cc(-c3ccc(F)cc3)ccc2S1(=O)=O	.	.	13[16.7 µM]	.	.
CC(=O)N(C)C[C@@H]1Oc2cc(C#CC(C)(C)O)ccc2S(=O)(=O)N([C@H](C)CO)C[C@H]1C	.	.	2[16.7 µM]	.	.
O=C(NCCN1CCOCC1)c1ccc(Cl)c(S(=O)(=O)N2CCCC2)c1	0	11	-6	12	0
COc1cccc(C(=O)Nc2ccc3c(c2)C(=O)N(C)[C@H]2CC[C@@H](CC(=O)NCCCN4CCOCC4)O[C@@H]2CO3)c1	.	.	10[16.7 µM]	.	.
C[C@H](CO)N1C[C@H](C)[C@H](CN(C)C(=O)C2CCOCC2)Oc2cc(C3=CCCCC3)ccc2S1(=O)=O	.	.	3[16.7 µM]	.	.
COc1cc(OC)c2c(-c3cccc(-c4ccc(CO)cc4)c3)cc(=O)oc2c1	.	.	.	70*	3
O=C(Nc1cccc(-c2ccc(N3CCCCC3)nn2)c1)C(F)(F)F	-6	20	68*	19	0
NC(=S)n1[nH]c(-c2ccc([N+](=O)[O-])cc2)c(N=Nc2cccc(Cl)c2)c1=O	6	22	57*	62*	1
Nc1ccc2nn(-c3ccccc3)nc2c1	-3	-11	-25	-63	5.9*
C=C(C)CSc1cc(C)nc2c(-c3ccccc3)c(C)nn12	0	1	61*	3	0
SMILES	GalR3 antagonist	COUP-TFII inh	HIV Env fusion	Gli-Sufu antag	aDG glyco act
CC(=O)NS(=O)(=O)c1ccc(NC(=O)c2cccc(S(=O)(=O)N3CCc4ccccc43)c2)cc1	-4	-10	5	-1	0
CCCCc1c(-c2ccccc2OC)ncn1C(C)c1ccccc1 (stereo not given)	-11	-8	76*	.	.
O=[N+]([O-])c1ccc(C2CCCC/C2=N/OCc2ccc(F)cc2)c([N+](=O)[O-])c1 (stereo not given)	-6	-2	65*	8	0
C[C@H]1CCCCO[C@@H](CN(C)Cc2ccc(C(F)(F)F)cc2)[C@@H](C)CN([C@@H](C)CO)C(=O)c2cc(NC(=O)Nc3ccc(F)cc3)ccc2O1	.	.	87*[16.7 µM]	.	.
CC(C)Cn1c(N)c(C(=O)CSc2nc3ccccc3n2C)c(=O)n(C)c1=O	-8	-23	5	1	0
NC(c1csc(NC(=O)Nc2cccc(Cl)c2)n1)c1ccccc1Cl (stereo not given)	-7	20	76*	.	1
CCN(CC)c1ccc2cc(C(C)=O)c(=O)oc2c1	-5	-14	-47	-1	0
CC1=CC(=C2C(=O)c3ccccc3C2=O)C=C(C)N1C	-8	-22	.	-42	0
O=C(Nc1cccc(F)c1)N[C@H]1CC[C@@H](CCn2cc(Cc3ccccc3)nn2)O[C@H]1CO	.	.	3[16.7 µM]	.	.
COc1ccc(CNC(=O)N(C)C[C@@H]2OCc3ccccc3-c3c(n(C)c4ccccc34)C(=O)N([C@H](C)CO)C[C@H]2C)cc1	.	.	7[16.7 µM]	.	.
C=CCn1c(SCC(=O)NCc2ccco2)nc2sc3c(c2c1=O)CCC3	-3	2	65*	4	0
COc1ccc(S(=O)(=O)Nc2ccc3c(c2)CC(=O)N([C@@H](C)CO)C[C@H](C)[C@H](CN(C)S(=O)(=O)c2cn(C)cn2)O3)cc1	.	.	16[16.7 µM]	.	.
CC(C)C[C@@]12C(=O)N(c3cccc(Br)c3)C(=O)N1[C@H](c1ccc(F)cc1)[C@@H]1C(=O)N(C3CCCCC3)C(=O)[C@@H]12	-6	-1	104*	-3	1
CC(C)=CCC/C(C)=C/CN1C(=O)N(c2ccc(F)cc2)[C@H]2C[C@@H](c3ccccc3)[C@@H](C)[C@@H](C(=O)N3CCOCC3)C[C@H]21	-4	1	76*	.	.
Cc1n[nH]c(C)c1S(=O)(=O)N(CC(=O)Nc1ccc2c(c1)OCCO2)c1ccc(C(C)C)cc1	0	4	59*	3	0
C[C@@H]1CN([C@H](C)CO)C(=O)c2cccc(NC(=O)C3CCCCC3)c2O[C@H]1CN(C)S(=O)(=O)c1ccc(Cl)cc1	.	.	-17[16.7 µM]	.	.
CC(C)(C)c1ccc(OCCC(=O)Nc2cccc(S(=O)(=O)N3CCOCC3)c2)cc1	1	18	75*	-4	0
O=C(O)CCNc1ccc(NCCC(=O)O)c2c1C(=O)c1ccccc1C2=O	-10	-2	22	13	0
Cc1cc(NC(=O)CCNS(=O)(=O)c2cc(Br)cnc2N)ccc1Br	1	-11	59*	4	0
N#Cc1ccc(S(=O)(=O)N2CCCCC2c2cc(C(=O)Nc3cccc4c3CCCC4)no2)cc1 (stereo not given)	-6	-8	60*	.	0
